This is part of a sample that, as a whole, favours compounds with a hit. Of some 79,000 tested, about 15% had one in any assay. A number with no mark means an inactive call. Active and inactive are the calls of the source. No stated cut-off is given here; in the data, active means growth inhibition above about 70%; inactive means the rest.
Assay: NCI Yeast Anticancer Drug Screen. Data for the wt2 strain (AID 169);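 further: 0% = growth of vehicle-treated yeast cultures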
Conditions: S. cerevisiae wt2 strain growth inhibition; at 100.0 µM; hits give high values
How it was run: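 Against vehicle-treated controls, the growth of yeast exposed to each compound was compared, and the inhibition was recorded.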

Question: Which growth inhibition does the source give for `CCS(=O)(=O)c1ccc(/C=C/C=N/NC(=S)NCC(C)C)cc1` here?
Answer: 55%

Question: For `CCC(=O)Oc1c(Cl)cc(Cl)c2ccccc12`, which growth inhibition is on record?
Answer: 20%

Question: For `COc1cc2c3c(cccc3c1)C(=O)N(CCN(C)C)C2=O`, which growth inhibition is on record?
Answer: 5%

Question: Which growth inhibition does the source give for `CN(C)c1ccc(C(C#N)=C(C#N)C#N)cc1` here?
Answer: 7%

Question: For `O=C(CCCN1CCC2(CC1)CC(=O)N(N1CCCCCC1)C2=O)c1ccc(F)cc1`, which growth inhibition is on record?
Answer: 68%

Question: For `O=C1C2C(C(=O)N1c1ccc(OCc3ccccc3)cc1)C1c3ccccc3C2C2CCCCN21` (stereo not given), which growth inhibition is on record?
Answer: 94% (active)

Question: Which growth inhibition does the source give for `CCN(CC)CCC(=O)c1ccc(Oc2ccc(F)cc2)cc1` here?
Answer: 80% (active)

Question: With `O=Nc1c(NO)ccc2nn(-c3ccccc3)nc12` as the molecule, how does the growth inhibition read?
Answer: 98% (active)

Question: Which growth inhibition does the source give for `CC(=O)SCCC[Si](C)(C)CCCSC(C)=O` here?
Answer: 33%

Question: Which growth inhibition does the source give for `O=C(O)C1CCCCC1c1c2ccc(=O)c(O)c-2oc2c(O)c(O)ccc12` (stereo not given) here?
Answer: 73% (active)

Question: With `Cc1ccc(NN(NC(=O)OC(C)C)C(=O)OC(C)C)cc1` as the molecule, how does the growth inhibition read?
Answer: 11%

Question: For `O=C1c2ccccc2C(=O)c2cc(CBr)ccc21`, which growth inhibition is on record?
Answer: 69%

Question: With `Cc1c(C(Cc2ccccc2N(C)C(=O)/C=C\C(=O)O)c2c[nH]c3ccccc23)c2ccccc2n1C` (stereo not given) as the molecule, how does the growth inhibition read?
Answer: 49%

Question: Which growth inhibition does the source give for `CC(C)/C(Cl)=N\OC(=O)Nc1ccc(F)cc1` here?
Answer: 99% (active)

Question: For `O=C1OC(=O)C2CCCC3CCCC1C32` (stereo not given), which growth inhibition is on record?
Answer: 96% (active)

Question: With `CCOC(=O)C(NC(=O)c1ccccc1)(N1CCN(c2cc3c(cc2F)c(=O)c(C(=O)O)cn3C2CC2)CC1)C(F)(F)F` (stereo not given) as the molecule, how does the growth inhibition read?
Answer: 1%

Question: With `COc1ccc(NC(=S)N/N=C(\c2ccccc2)c2ccccn2)cc1` as the molecule, how does the growth inhibition read?
Answer: 96% (active)

Question: For `C=CCC1=C(C)C(OC(=O)/C=C/c2ccccc2)CC1=O` (stereo not given), which growth inhibition is on record?
Answer: 12%

Question: Which growth inhibition does the source give for `NNc1c(F)c(F)cc(F)c1F` here?
Answer: -13%

Question: For `COP(=O)(OC)/C(=C\C1=CN(C(c2ccccc2)(c2ccccc2)c2ccccc2)CN1)NC=O`, which growth inhibition is on record?
Answer: 96% (active)

Question: Which growth inhibition does the source give for `COC(=O)c1cc(-c2ccc(C)cc2)[nH]c(=O)c1C#N` here?
Answer: -2%

Assay: NCI Yeast Anticancer Drug Screen. Data for the mlh1 strain (AID 171);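 further: 0% = growth of vehicle-treated control cultures of the same strain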
Conditions: S. cerevisiae mlh1 strain growth inhibition; at 1.2 µM; hits give high values
How it was run: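 Measured: yeast growth. Reference: vehicle-treated controls. Organism: strain with a defined alteration affecting DNA damage repair or cell cycle control, treated with compound.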

Question: For `CCOP(=O)(OCC)C(Cc1ccccc1)N=C(c1ccccc1)c1ccccc1` (stereo not given), which growth inhibition is on record?
Answer: 1%

Question: Which growth inhibition does the source give for `CCc1ncnc2cc(OCC3CO3)c(OC)cc12` (stereo not given) here?
Answer: -4%

Question: For `CCOC(=O)[C@H]1Nc2ccccc2C2c3ccccc3CC21` (stereo not given in full), which growth inhibition is on record?
Answer: -3%

Question: Which growth inhibition does the source give for `O=CNc1ccc2c(c1)C(=O)c1ccccc1-2` here?
Answer: 3%

Question: With `CCOc1ccc2c(c1)c(CC(=O)O)cn2C` as the molecule, how does the growth inhibition read?
Answer: 5%

Question: With `OC1CSCCCSCCSCCCSC1` as the molecule, how does the growth inhibition read?
Answer: -4%

Question: For `N#Cc1c(N)[nH]c2ccc(Sc3ccccc3)cc12`, which growth inhibition is on record?
Answer: -1%

Question: Which growth inhibition does the source give for `Cc1ccc(-c2ccc(Nc3c4ccccc4nc4ccccc34)cc2)cn1` here?
Answer: 5%

Question: With `c1ccc2c(c1)NC(NC1Nc3ccccc3N1)N2` as the molecule, how does the growth inhibition read?
Answer: 3%

Question: With `OC(COc1cccc2ccccc12)CN1CCOCC1` (stereo not given) as the molecule, how does the growth inhibition read?
Answer: 11%

Question: With `CCC/C(Cl)=N\OC(=O)Nc1ccc(Br)cc1` as the molecule, how does the growth inhibition read?
Answer: 14%

Question: Which growth inhibition does the source give for `COc1ccc(/C=C2\SC(=S)N(/C=C/c3nc4ccccc4[nH]c3=O)C2=O)cc1OC` here?
Answer: 1%

Question: For `O=C(NNc1ccnc2cc(Cl)ccc12)/C(=C\c1ccccc1Cl)NC(=O)c1ccccc1`, which growth inhibition is on record?
Answer: -1%

Question: Which growth inhibition does the source give for `CSC1=NNC(SC)=NN1` here?
Answer: -3%

Question: With `Cc1c(C2=C(Br)C(=O)N(C)C2=O)c(=O)n(C)c(=O)n1C` as the molecule, how does the growth inhibition read?
Answer: 0%

Question: For `NCCNc1ccc(NCCN)c2c1C(=O)c1c(O)ccc(O)c1C2=O`, which growth inhibition is on record?
Answer: 2%

Question: With `Cn1c(=O)c(-c2ccccc2)c(N=[N+]=[N-])c2ccccc21` as the molecule, how does the growth inhibition read?
Answer: 1%

Question: Which growth inhibition does the source give for `CCCCCCCCCCCCCCCCCCOCC(O)COP(=O)(O)OCC1OC(n2cc(F)c(=O)[nH]c2=O)CC1O` (stereo not given) here?
Answer: 32%

Question: For `CCS(=O)(=O)c1ccc(/C=C/C=N/NC(=S)NCC(C)C)cc1`, which growth inhibition is on record?
Answer: 4%

Question: With `CCC(=O)Oc1c(Cl)cc(Cl)c2ccccc12` as the molecule, how does the growth inhibition read?
Answer: -2%

Question: Which growth inhibition does the source give for `COc1cc2c3c(cccc3c1)C(=O)N(CCN(C)C)C2=O` here?
Answer: -39%

Question: For `CN(C)c1ccc(C(C#N)=C(C#N)C#N)cc1`, which growth inhibition is on record?
Answer: 6%

Question: Which growth inhibition does the source give for `O=C(CCCN1CCC2(CC1)CC(=O)N(N1CCCCCC1)C2=O)c1ccc(F)cc1` here?
Answer: 25%

Question: Which growth inhibition does the source give for `O=C1C2C(C(=O)N1c1ccc(OCc3ccccc3)cc1)C1c3ccccc3C2C2CCCCN21` (stereo not given) here?
Answer: 1%

Question: For `CCN(CC)CCC(=O)c1ccc(Oc2ccc(F)cc2)cc1`, which growth inhibition is on record?
Answer: 34%

Question: For `O=Nc1c(NO)ccc2nn(-c3ccccc3)nc12`, which growth inhibition is on record?
Answer: 6%

Question: Which growth inhibition does the source give for `CC(=O)SCCC[Si](C)(C)CCCSC(C)=O` here?
Answer: -4%

Question: Which growth inhibition does the source give for `O=C(O)C1CCCCC1c1c2ccc(=O)c(O)c-2oc2c(O)c(O)ccc12` (stereo not given) here?
Answer: -30%

Question: With `Cc1ccc(NN(NC(=O)OC(C)C)C(=O)OC(C)C)cc1` as the molecule, how does the growth inhibition read?
Answer: 0%

Question: With `O=C1c2ccccc2C(=O)c2cc(CBr)ccc21` as the molecule, how does the growth inhibition read?
Answer: 2%

Question: Which growth inhibition does the source give for `Cc1c(C(Cc2ccccc2N(C)C(=O)/C=C\C(=O)O)c2c[nH]c3ccccc23)c2ccccc2n1C` (stereo not given) here?
Answer: -7%

Question: Which growth inhibition does the source give for `CC(C)/C(Cl)=N\OC(=O)Nc1ccc(F)cc1` here?
Answer: 1%

Question: Which growth inhibition does the source give for `O=C1OC(=O)C2CCCC3CCCC1C32` (stereo not given) here?
Answer: 44%

Question: Which growth inhibition does the source give for `CCOC(=O)C(NC(=O)c1ccccc1)(N1CCN(c2cc3c(cc2F)c(=O)c(C(=O)O)cn3C2CC2)CC1)C(F)(F)F` (stereo not given) here?
Answer: -1%

Question: Which growth inhibition does the source give for `COc1ccc(NC(=S)N/N=C(\c2ccccc2)c2ccccn2)cc1` here?
Answer: -4%

Question: For `C=CCC1=C(C)C(OC(=O)/C=C/c2ccccc2)CC1=O` (stereo not given), which growth inhibition is on record?
Answer: -3%

Question: With `NNc1c(F)c(F)cc(F)c1F` as the molecule, how does the growth inhibition read?
Answer: -12%

Question: Which growth inhibition does the source give for `COP(=O)(OC)/C(=C\C1=CN(C(c2ccccc2)(c2ccccc2)c2ccccc2)CN1)NC=O` here?
Answer: 1%

Question: Which growth inhibition does the source give for `COC(=O)c1cc(-c2ccc(C)cc2)[nH]c(=O)c1C#N` here?
Answer: -6%
